# In PubChem BioAssay (NCATS):
# Results filed as inconclusive are left out. A call without a number means that no potency is given here. A number with no mark means an inactive call. Calls of active or inactive are those of the source. Calls follow the shape of the dose curve; as a rule, active = well fitted cell-killing curve with a large enough effect; inconclusive = small, poorly fitted or top-dose-only effect, or effect the other way; inactive = no such curve, though single readings can be large or run the other way.
# Experiments:
# [1] = Quantitative High-Throughput drug screen in 47 multiple myeloma cell lines against the NCATS MIPE library collection: SKMM1_PLB cell viability assay (AID 1919863); settings: SKMM1 myeloma viability, CellTiter-Glo ATP, 48 h; viability: hits give low values; also: nearly all actives have a fitted effect of over 35% in size; also: potency is read from the fitted curve at half-maximal effect
# Procedure, shortened: (§1)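 Cells were exposed to library compounds for 48 hours, after which ATP was measured by CellTiter-Glo. Signal was taken as median relative luminescence units.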
# [2] = Quantitative High-Throughput drug screen in 47 multiple myeloma cell lines against the NCATS MIPE library collection: XG6_PLB cell viability assay (AID 1919865); settings: XG6 myeloma viability, CellTiter-Glo ATP luminescence, 48 h; series mostly up to 45.8 µM; also: nearly all actives have a fitted effect of over 40% in size; also: potency is read from the fitted curve at half-maximal effect
# Procedure, shortened: as §1
# [3] = Quantitative High-Throughput drug screen in 47 multiple myeloma cell lines against the NCATS MIPE library collection: XG1_PLB cell viability assay (AID 1919866); settings: CellTiter-Glo ATP, 48 h; series mostly up to 45.8 µM; also: nearly all actives have a fitted effect of over 35% in size; also: potency is read from the fitted curve at half-maximal effect
# Procedure, shortened: as §1
# [4] = Quantitative High-Throughput drug screen in 47 multiple myeloma cell lines against the NCATS MIPE library collection: VP6_DJ cell viability assay (AID 1919867); settings: ATP luminescence, 48 h; series mostly up to 45.8 µM; also: nearly all actives have a fitted effect of over 40% in size; also: potency is read from the fitted curve at half-maximal effect
# Procedure, shortened: as §1
# [5] = Quantitative High-Throughput drug screen in 47 multiple myeloma cell lines against the NCATS MIPE library collection: PE2_PLB cell viability assay (AID 1919869); settings: PE2_PLB myeloma cells viability, ATP luminescence, 48 h; series mostly up to 45.8 µM; also: nearly all actives have a fitted effect of over 35% in size; also: potency is read from the fitted curve at half-maximal effect
# Procedure, shortened: as §1
# [6] = Quantitative High-Throughput drug screen in 47 multiple myeloma cell lines against the NCATS MIPE library collection: PCM6_Riken cell viability assay (AID 1919870); settings: CellTiter-Glo ATP, 48 h; series mostly up to 45.8 µM; also: nearly all actives have a fitted effect of over 30% in size; also: potency is read from the fitted curve at half-maximal effect
# Procedure, shortened: as §1
# [7] = Quantitative High-Throughput drug screen in 47 multiple myeloma cell lines against the NCATS MIPE library collection: RPMI8226_ATCC cell viability assay (AID 1919871); settings: RPMI8226 myeloma viability, CellTiter-Glo ATP luminescence, 48 h; series mostly up to 45.8 µM; also: nearly all actives have a fitted effect of over 30% in size
# Procedure, shortened: as §1
# [8] = Quantitative High-Throughput drug screen in 47 multiple myeloma cell lines against the NCATS MIPE library collection: U266_ATCC cell viability assay (AID 1919864); settings: U266 myeloma viability, CellTiter-Glo ATP luminescence, 48 h; series mostly up to 45.8 µM; also: nearly all actives have a fitted effect of over 35% in size; also: potency is read from the fitted curve at half-maximal effect
# Procedure, shortened: as §1
# [9] = Quantitative High-Throughput drug screen in 47 multiple myeloma cell lines against the NCATS MIPE library collection: UTMC2_PLB cell viability assay (AID 1919868); settings: CellTiter-Glo ATP luminescence, 48 h; series mostly up to 45.8 µM; also: nearly all actives have a fitted effect of over 55% in size
# Procedure, shortened: as §1
compound,measurement,setting,value
N=C(N)c1ccc2cc(OC(=O)c3ccc(N=C(N)N)cc3)ccc2c1,Potency,[1],8.33 µM (active)
same,Potency,[2],inactive
same,Potency,[3],inactive
same,Potency,[4],5.26 µM (active)
same,Potency,[5],10.5 µM (active)
same,Potency,[6],inactive
Cc1nc2n(c(=O)c1CCN1CCC(c3noc4cc(F)ccc34)CC1)CCCC2,viability,[1],134%
same,Potency,[2],inactive
same,Potency,[3],inactive
same,Potency,[4],7.43 µM (active)
same,Potency,[5],inactive
same,Potency,[6],inactive
same,Potency,[7],inactive
CCC(C)(Oc1ccc(C2(c3ccc(OC(C)(CC)C(=O)O)cc3)CCCCC2)cc1)C(=O)O (stereo unspecified),viability,[1],130%
same,Potency,[8],inactive
same,Potency,[2],inactive
same,Potency,[3],inactive
same,Potency,[4],inactive
same,Potency,[5],inactive
same,Potency,[7],inactive
Clc1ccc2c(N3CCN(CCCN4CCN(c5ccnc6cc(Cl)ccc56)CC4)CC3)ccnc2c1,viability,[1],129%
same,Potency,[2],inactive
same,Potency,[3],inactive
same,Potency,[9],inactive
same,Potency,[5],inactive
CCOc1cc(CC(=O)N[C@@H](CC(C)C)c2ccccc2N2CCCCC2)ccc1C(=O)O,viability,[1],138%
same,Potency,[2],inactive
same,Potency,[3],inactive
same,Potency,[4],inactive
same,Potency,[7],inactive
Nc1ccn([C@@H]2O[C@H](CO)[C@@H](O)C2O)c(=O)n1 (stereo partly specified),viability,[1],123%
same,Potency,[2],inactive
same,Potency,[3],inactive
same,Potency,[4],inactive
same,Potency,[5],inactive
same,Potency,[6],inactive
N=C(N=C(N)N)N1CCOCC1,viability,[1],125%
same,Potency,[8],18.7 µM (active)
same,Potency,[4],inactive
same,Potency,[9],inactive
same,Potency,[5],inactive
CN(C)C(=O)COC(=O)Cc1ccc(OC(=O)c2ccc(N=C(N)N)cc2)cc1,viability,[1],150%
same,Potency,[2],5.26 µM (active)
same,Potency,[4],inactive
same,Potency,[5],5.26 µM (active)
Cc1cc(C2CCCCC2)n(O)c(=O)c1,Potency,[1],9.35 µM (active)
same,Potency,[2],8.33 µM (active)
same,Potency,[3],8.33 µM (active)
same,Potency,[4],8.33 µM (active)
same,Potency,[5],8.33 µM (active)
COC1=C(OC)C(=O)C(CCCCCCCCCCO)=C(C)C1=O,Potency,[2],20.9 µM (active)
same,Potency,[3],16.6 µM (active)
same,Potency,[4],14.8 µM (active)
same,Potency,[5],26.4 µM (active)
same,Potency,[6],16.6 µM (active)
same,Potency,[7],inactive
CC(C)[C@H](N)C(=O)OCCOCn1cnc2c(=O)[nH]c(N)nc21,Potency,[5],inactive
Cc1cccc(CN2CCN(C(c3ccccc3)c3ccc(Cl)cc3)CC2)c1 (stereo unspecified),Potency,[6],16.6 µM (active)
C[C@@H](c1ncncc1F)[C@](O)(Cn1cncn1)c1ccc(F)cc1F,Potency,[2],5.26 µM (active)
same,Potency,[5],inactive
same,Potency,[6],1.66 µM (active)
